Data as given in PubChem BioAssay (Tox21).
“And” between values parts separate entries of the source, which are not always exact repeats. Identical values can stand only once. Results filed as inconclusive are left out. The source made the active and inactive calls. Unless noted, the call rests on the fitted dose curve; in most records, active means well fitted curve in the direction sought with a large enough effect in the repeat runs; inconclusive means weak or mixed curves; inactive means no such curve, though single readings can be large; an effect the other way counts as inactive or inconclusive.

Columns and labels:
[1] = qHTS assay to test for compound auto fluorescence at 535 nm (green) in HEK293 cells (AID 720680); further: potency means the concentration at half of the fitted maximal effect
[2] = qHTS assay to test for compound auto fluorescence at 460 nm (blue) in HEK293 cell free culture (AID 720681); further: potency means the concentration at half of the fitted maximal effect
Procedure, shortened: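 Compounds were added to cell-free DMEM with 10% FBS and fluorescence read directly. The blue channel used 405 nm excitation and 460 nm emission, with triamterene as the reference fluorophore.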

[3] = qHTS assay to test for compound auto fluorescence at 590 nm (red) in HEK293 cell free culture (AID 720683)
Procedure, shortened: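 Cell-free wells of DMEM with 10% FBS received compound, and intrinsic fluorescence was read at excitation/emission 540/590 nm. Values expressed as equivalence to Rose Bengal sodium.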

[4] = qHTS assay to test for compound auto fluorescence at 590 nm (red) in HepG2 cell free culture (AID 720684)
Procedure, shortened: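 Rose Bengal sodium served as the reference for red signal. Test compounds were dispensed into serum-containing MEM (10% FBS) without cells, and plates were read at 540/590 nm.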

[5] = qHTS assay to test for compound auto fluorescence at 460 nm (blue) in HepG2 cell free culture (AID 720685); further: potency means the concentration at half of the fitted maximal effect
Procedure, shortened: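 Cell-free plates of MEM plus 10% FBS received 23 nL compound or DMSO vehicle; blue-channel (405/460 nm) intensity scored against triamterene as reference fluorophore.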

[6] = qHTS assay to test for compound auto fluorescence at 535 nm (green) in HepG2 cell free culture (AID 720686); further: potency means the concentration at half of the fitted maximal effect
[7] = qHTS assay to test for compound auto fluorescence at 460 nm (blue) in HepG2 cells (AID 720687); further: potency means the concentration at half of the fitted maximal effect
Procedure, shortened: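 HepG2 cells in MEM with 10% FBS, attached overnight at 37 C, were exposed to compound or DMSO for 1 hr at 37 C, 5% CO2. Blue fluorescence was read at 405/460 nm, with triamterene as reference fluorophore.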

[8] = qHTS assay for identifying genotoxic compounds that show differential cytotoxicity against isogenic chicken DT40 cell lines with known DNA damage response pathways - wild type cell line (AID 743012); further: nearly all actives have a fitted effect of over 60% in size; further: potency means the concentration at half of the fitted maximal effect
Procedure, shortened: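 Viability of DNA repair-proficient chicken DT40 cells was assessed by CellTiter-Glo luminescence following 40 h compound exposure at 37 C/5% CO2.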

[9] = qHTS assay for identifying genotoxic compounds that show differential cytotoxicity against isogenic chicken DT40 cell lines with known DNA damage response pathways - Rev3 mutant cell line (AID 743014); further: nearly all actives have a fitted effect of over 55% in size; further: potency means the concentration at half of the fitted maximal effect
[10] = qHTS assay for identifying genotoxic compounds that show differential cytotoxicity against isogenic chicken DT40 cell lines with known DNA damage response pathways - Rad54/Ku70 mutant cell line (AID 743015); further: nearly all actives have a fitted effect of over 60% in size; further: potency means the concentration at half of the fitted maximal effect
[11] = qHTS assay to test for compound auto fluorescence at 535 nm (green) in HEK293 cell free culture (AID 720682)
Procedure, shortened: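 DMEM + 10% FBS, cell-free; cpd or DMSO pinned in; Ex485/Em535 read; output as fluorescein-equivalent signal.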

[12] = biological target: Glucocorticoid receptor (Homo sapiens) (UniProt P04150); test: qHTS assay to identify small molecule agonists of the glucocorticoid receptor (GR) signaling pathway (AID 720691; active means well fitted activation curve with a large enough effect in the signal ratio in the repeat runs, not every such curve was filed as active; the % refers to the signal ratio); details: GR-bla HeLa, beta-lactamase reporter ratio, 18 h; activation: at 62.4 µM (top of the series)
Procedure, shortened: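 Compounds in DMSO, alongside positive controls, were added to GR-bla HeLa reporter cells and incubated 18 h at 37 C; GRE-driven beta-lactamase was detected by fluorescence after 2 h with FRET substrate at room temperature.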

[13] = biological target: Glucocorticoid receptor (Homo sapiens) (UniProt P04150); test: qHTS assay to identify small molecule antagonists of the glucocorticoid receptor (GR) signaling pathway (AID 720692; active means well fitted inhibition curve with a large enough effect in the signal ratio in the repeat runs, not every such curve was filed as active; the % refers to the signal ratio; further: potency means the concentration at half of the fitted maximal effect)
Procedure, shortened: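 In a 1536-well cell format, compounds were added 4 h after seeding GR-bla HeLa cells, together with dexamethasone at 5 nM final; reporter activity was measured by FRET-substrate fluorescence following 18 h at 37 C.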

[14] = qHTS assay to identify small molecule antagonists of the glucocorticoid receptor (GR) signaling pathway - cell viability counter screen (AID 720693); further: nearly all actives have a fitted effect of over 55% in size; further: potency means the concentration at half of the fitted maximal effect
[15] = qHTS assay to identify small molecule antagonists of the androgen receptor (AR) signaling pathway - cell viability counter screen (AID 743033; further: nearly all actives have a fitted effect of over 45% in size; further: potency means the concentration at half of the fitted maximal effect)
[16] = qHTS assay to identify small molecule antagonists of the androgen receptor (AR) signaling pathway using the MDA cell line - cell viability counter screen (AID 743041; further: nearly all actives have a fitted effect of over 45% in size; further: potency means the concentration at half of the fitted maximal effect)
Procedure, shortened: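 Cytotoxicity counter screen: MDA-kb2 AR-luc cells, compound + R1881, 16 h, 37C, 0% CO2; CellTiter-Fluor added at 15.5 h, fluorescence read after 30 min.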

[17] = qHTS assay to identify small molecule antagonists of the thyroid receptor (TR) signaling pathway - cell viability counter screen (AID 743064); further: nearly all actives have a fitted effect of over 50% in size; further: potency means the concentration at half of the fitted maximal effect
Procedure, shortened: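 Viability of T3-stimulated (1 nM final) GH3.TRE-Luc cells is measured by CellTiter-Fluor fluorescence after 23.5 h compound exposure at 37 °C plus 30 min reagent incubation.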

Measured: Potency
Tags describe the fitted curve by direction and shape or compound fluorescence and quenching.

Sequence of Glucocorticoid receptor (Homo sapiens) (P04150 whole entry, looked up): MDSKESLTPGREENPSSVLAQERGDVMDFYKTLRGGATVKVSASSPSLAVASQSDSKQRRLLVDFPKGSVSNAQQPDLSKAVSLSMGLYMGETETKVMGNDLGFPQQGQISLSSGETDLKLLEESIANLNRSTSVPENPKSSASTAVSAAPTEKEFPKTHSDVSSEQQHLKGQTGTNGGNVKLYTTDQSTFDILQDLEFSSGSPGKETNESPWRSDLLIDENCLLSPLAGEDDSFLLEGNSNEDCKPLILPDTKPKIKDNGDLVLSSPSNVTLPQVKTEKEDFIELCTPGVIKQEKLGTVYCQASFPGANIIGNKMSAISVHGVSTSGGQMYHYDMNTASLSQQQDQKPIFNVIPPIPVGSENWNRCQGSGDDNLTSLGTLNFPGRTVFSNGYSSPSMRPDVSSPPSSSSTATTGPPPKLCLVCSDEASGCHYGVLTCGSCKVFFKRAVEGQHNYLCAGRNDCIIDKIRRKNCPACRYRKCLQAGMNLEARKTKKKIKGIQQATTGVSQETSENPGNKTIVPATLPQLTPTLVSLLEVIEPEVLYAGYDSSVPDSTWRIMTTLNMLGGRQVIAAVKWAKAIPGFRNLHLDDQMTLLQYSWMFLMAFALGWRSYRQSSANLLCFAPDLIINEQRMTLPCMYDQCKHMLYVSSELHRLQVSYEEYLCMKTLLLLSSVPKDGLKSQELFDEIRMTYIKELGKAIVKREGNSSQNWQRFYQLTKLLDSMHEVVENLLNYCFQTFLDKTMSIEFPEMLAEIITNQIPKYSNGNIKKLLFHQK

C[n+]1c2cc(N)ccc2cc2ccc(N)cc21 (tested in a mixture with another compound)
active: [1] 12.6 µM [fluorescent] | [2] 11.2 µM | [5] 11.2 µM [fluorescent] | [6] 12.6 µM [fluorescent] | [7] 14.1 µM [fluorescent] | [8] 5.96 µM | [9] 1.68 µM | [10] 2.66 µM
inactive: [3] | [4]

CCN(CC)CCSC(=O)C(c1ccccc1)c1ccccc1
active: [13] 19 µM and 10.7 µM | [8] 26.6 µM
not listed: [1] | [10] | [17]
inactive: all other assays above

CCCCCCCCCCCCCCNCCO
active: [8] 11.9 µM | [9] 21.1 µM | [10] 11.9 µM
not listed: [11] | [12] | [13]
inactive: all other assays above

Brc1ccccc1-c1ccccc1
active: [9] 41 µM | [10] 41 µM
not listed: [8] | [11] | [12] | [13] | [14] | [17]
inactive: all other assays above

CN(C)c1ccc(N=Nc2ccccc2C(=O)O)cc1
active: [17] 15.4 µM
not listed: [10] | [11] | [13] | [14]
inactive: all other assays above

Nc1ncnc2c1ncn2[C@@H]1O[C@H](COP(=O)(O)O)[C@@H](O)[C@H]1O
not listed: [9] | [11] | [13] | [14]
inactive: all other assays above

CC(C)(C)CC(C)(C)c1ccccc1O
active: [14] 34.9 µM | [9] 24.5 µM | [10] 54.8 µM | [15] 39.1 µM | [17] 19.4 µM
not listed: [8] | [11] | [12] | [13]
inactive: all other assays above

CN(Cc1cc(Br)cc(Br)c1N)C1CCCCC1
active: [8] 10.6 µM | [9] 6.68 µM | [10] 10.6 µM
not listed: [11] | [15] | [17]
inactive: all other assays above

Cn1cnc2ncnc(N)c21
not listed: [8] | [11] | [12] | [13]
inactive: all other assays above

CCCCCCCC/C=C\CCCCCCCC(=O)OCCOC(=O)CCCCCCC/C=C\CCCCCCCC
not listed: [11] | [12] | [13] | [14] | [17]
inactive: all other assays above

CC(C)(C)c1cc(/C=C2\SC(=N)NC2=O)cc(C(C)(C)C)c1O
inactive: [1] | [2] | [3] | [4] | [5] | [6] | [7]
active: [8] 43.3 µM | [9] 61.1 µM | [10] 17.2 µM | [15] 49 µM | [17] 21.7 µM

NCCCCCCNCCCCCCN
active: [8] 7.57 µM | [9] 6.75 µM | [10] 5.36 µM
not listed: [1]
inactive: all other assays above

CCCCCCCC/C=C\CCCCCCCC(=O)N(C)CC(=O)O
inactive: [1] | [2] | [11] | [3] | [4] | [5] | [6] | [7]
active: [10] 27.3 µM | [17] 30.6 µM

O=C(O)CC(=O)O
not listed: [7] | [12] | [13]
inactive: all other assays above

CCCCCCCCCCCCCOP(=O)(O)O
not listed: [8] | [11] | [14] | [16]
inactive: all other assays above

CCCCCCCCCCCCCC[n+]1ccccc1
active: [14] 13.8 µM | [9] 0.077 µM | [10] 0.109 µM | [15] 12.3 µM | [16] 4.33 µM | [17] 6.86 µM
not listed: [8] | [11] | [12] | [13]
inactive: all other assays above
